This is part of a sample that, as a whole, favours compounds with a hit. Of some 83,000 tested, about 20% had one in any assay.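 In brief: 96-well plates, 48 h treatment, single concentration, percent growth endpoint.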 Unmarked numbers belong to inactive results. Calls of active or inactive are those of the source. The calls were made as follows: active = growth percent below 10; inactive = the rest.
Legend:
Assay in all cases: NCI-60 one-dose screen, 48 h (100 = growth as untreated, 0 = no growth, -100 = all killed)
Conditions in all cases: 10 µM unless noted
HT29 colon = test system: HT29 colon
SNB-75 CNS = test system: SNB-75 CNS
SNB-19 CNS = test system: SNB-19 CNS
U251 CNS = test system: U251 CNS
PC-3 prostate = test system: PC-3 prostate
SK-MEL-5 melanoma = test system: SK-MEL-5 melanoma
UACC-62 melanoma = test system: UACC-62 melanoma
LOX IMVI melanoma = test system: LOX IMVI melanoma
SK-MEL-28 melanoma = test system: SK-MEL-28 melanoma

SMILES | growth (HT29 colon) | growth (SNB-75 CNS) | growth (SNB-19 CNS) | growth (U251 CNS) | growth (PC-3 prostate) | growth (SK-MEL-5 melanoma) | growth (UACC-62 melanoma) | growth (LOX IMVI melanoma) | growth (SK-MEL-28 melanoma)
Cn1c2nc3ccccc3c-2cc2ccccc21 | 30.2% | 82.3% | 45.5% | 41.7% | 46.2% | 31.2% | 46.2% | 18.9% | 76.1%
Cc1cc(Br)ccc1-n1cc(C#N)c(N)c1C(=O)c1ccc(Br)cc1 | 102% | 95.6% | 96.3% | 99.9% | 103% | 95.7% | 94.3% | 96.6% | 102%
COC(=O)[C@@H](Cc1c[nH]c2ccccc12)NC(=O)CCCCOc1cc(O)c2c(=O)cc(-c3ccccc3)oc2c1 | 107% | 72.3% | 89.4% | 92.2% | 73.6% | -97.8% (active) | 66.3% | 54.7% | 101%
CC1(C)CC[C@]23CC[C@]4(C)[C@H](CC[C@@H]5[C@@]6(C)CC[C@H](N)C(C)(C)[C@@H]6CC[C@]54C)[C@H]2[C@H]1OC3 | 20.2% |  | 47.3% | -47.9% (active) |  | 87.7% | 94.6% | -74.2% (active) | 103%
Cc1ccc2c(n1)C(=O)C(Cl)=C(Nc1ccc(C)c(C)c1)C2=O | 103% | 87.6% | 56.2% | 71.8% | 45.3% | 6.91% (active) | 49.3% | 0.982% (active) | 58.3%
C=CCSC1=NC2C(N(CC)C(=O)N2CC)N1/N=C/C=C/c1ccccc1OC (stereo not drawn) | 70.3% | 70.7% | 79.9% | 74.2% |  | 65.5% | 54.6% | 68.9% | 84.3%
CN(C)S(=O)(=O)c1ccc(-c2nc(C(Cl)Cl)nc3cc(-c4ccc(F)cc4)nn23)cc1 | -5.58% (active) | 48.3% | 23.5% | 2.76% (active) | 26.7% | 55.1% |  | -6.07% (active) | 27.1%
Clc1ccc(CSc2nnc(-c3ccc(Cl)cc3)n2-c2ccccc2)cc1 | 84% | -0.642% (active) | 62% | 81.2% | 71% | 94.3% | 85.8% | 88.6% | 98.8%
O=C(/C=C/C=C/c1csc(Br)n1)NO | 94.5% | 75.6% | 94.4% | 98.6% | 84.8% | 96% | 84.8% | -31.7% (active) | 102%
O=C(Nc1ccc(Cl)c(C(F)(F)F)c1)Nc1ccc2oc(=O)ccc2c1 | 65.4% | 58.6% | 28.5% | 31.3% | 10.6% | 41.4% | 27.9% | 1.96% (active) | 66.7%
C#CCOc1cccc(-c2nc(N)nc(Nc3ccccc3SSc3ccccc3Nc3nc(N)nc(-c4cccc(OCC#C)c4)n3)n2)c1 | 96.9% | 27.7% | -9.77% (active) | -48.9% (active) | 7.33% (active) | 57.3% | 63.9% | -52.8% (active) | 88.9%
O=C(Nc1ccccc1)Nc1nc2ccc([N+](=O)[O-])cc2[nH]1 | 84.4% | 84.9% | 66.3% | 55.5% | 45.8% | 40.4% | 44% | 57.2% | 61.6%
Cc1ccc(S(=O)(=O)NCCCNc2nccc(-c3[nH]c(-c4ccccc4)nc3-c3ccc(F)c(O)c3)n2)cc1 | 96.2% | 73.9% | 107% | 98.2% | 69.5% | 38.6% |  | 73.8% | 38.3%
C=C(C)[C@@H]1CC[C@]2(C(=O)N3CCN(C)CC3)CC[C@]3(C)[C@H](CC[C@@H]4[C@@]5(C)CC[C@H](OP(=O)(OCC)OCC)C(C)(C)[C@@H]5CC[C@]43C)[C@@H]12 | 76.1% | 89.7% | 90.9% | 78.8% | 44.3% | 69.7% | 81.6% | 44.6% | 104%
COc1ccc(-c2cnc(NC(=O)CCCCCCNC(=O)C(O)(O)C(F)(F)F)s2)cc1 | 0.86% (active) | 36.8% | 17.5% | -46.4% (active) | 17.8% | -62.2% (active) | -31.8% (active) | -89.5% (active) | 8.09% (active)
COCCOc1ccc2ncc(C#Cc3cncc(C(=O)Nc4ccc(CN5CCN(C)CC5)c(C(F)(F)F)c4)c3)n2n1 | 15.6% | 4.29% (active) | 18.1% | 37.9% | 35% | 67.4% | 31.5% | -88.9% (active) | -49.4% (active)
c1ccc(-c2cn3c(-c4c[nH]c5ccccc45)csc3n2)cc1 | 63% | 80.9% | 59.7% | 61% | 43.2% | 81% | 49.6% | 83.7% | 71.9%
CN1CCN(Cc2ccc(NC(=O)c3cncc(C#Cc4cnc5ccc(N6CCOCC6)nn45)c3)cc2C(F)(F)F)CC1 | -71.2% (active) | -46.3% (active) | -20.3% (active) | -92.8% (active) | -7.08% (active) | -95.9% (active) | -62.2% (active) | -93.8% (active) | -76.4% (active)
CC1=C(C)C(=O)C(Nc2cccc(C)c2)=C(Br)C1=O | 105% | 67.7% | 101% | 101% | 78.5% | 90.5% | 94.4% | 58.1% | 115%
C#C[C@]1(O)CC[C@H]2[C@@H]3CC=C4c5sc(NCc6ccccc6)nc5CC[C@]4(C)[C@H]3CC[C@@]21C | -7.33% (active) | 23.5% | 66.2% | 23.4% | 15.3% | 58.2% | 9.41% (active) | -5.72% (active) | 12.7%

SMILES | growth (HT29 colon) | growth (SNB-75 CNS) | growth (SNB-19 CNS) | growth (U251 CNS) | growth (PC-3 prostate) | growth (SK-MEL-5 melanoma) | growth (UACC-62 melanoma) | growth (LOX IMVI melanoma) | growth (SK-MEL-28 melanoma)
Brc1cc(-c2cc(-c3ccc4c(c3)OC=CO4)[nH]n2)cs1 | 90% | 83.5% | 84.1% | 81.3% | 97.3% | 87.5% | 76.9% | 80% | 94.2%
Cn1cc(-c2nn3cc(-c4ccncc4)nc3s2)c2cc(Br)ccc21 | 4.54% (active) | 45.9% | 81.7% | 54.7% | 30.2% | 57.9% | 61.5% | 52.5% | 94.2%
CC(C)Sc1nc(-c2ccccc2)c(C#N)c(N2CCOCC2)n1 | 71.8% | 9.58% (active) | 69% | 44.8% | 82% | 95.5% | 91.7% | 35.6% | 88.6%
CCOC(=O)Nc1ccc2c(ccn2C(=O)c2cccc(F)c2)c1 | 1.15% (active) | 13.2% | 27.8% | 25.7% |  | 27.7% | 32.3% | 49.4% | 61.5%
C#Cc1nc(/C=C\CCCCCCC(=O)NO)cs1 | 55% | -57.7% (active) | 71.6% | 70.6% | 66.9% | 31.9% |  | -82% (active) | 54.1%
COc1ccc(/C(=N\NC(N)=S)c2ccc(Cl)cc2)cc1OC | -1.79% (active) | -8.75% (active) | 24.1% | 22.4% | 36.4% | 21.9% | 18.9% | 40.5% | 47.6%
Cc1c(C(=O)/C=C/c2ccc(Cl)cc2)nnn1-c1ccc2oc(=O)ccc2c1 | 101% | 104% | 96.3% | 96.7% | 92% | 97.7% | 83.6% | 80.7% | 106%
O=C1[C@H]2Cc3c([nH]c4ccccc34)[C@H](c3ccc(Cl)cc3)N2C(=O)CN1C1CCN(CC2CCCCC2)CC1 | -21.9% (active) | 41.4% | 76% | 49.2% | 52.9% | 37.8% |  | -79.5% (active) | 83.2%
Cc1csc(/N=C(N)/N=C(\N)c2cccnc2)n1 | 59% | 41.7% | 69.4% | 76.5% | 69.2% | 80.3% | 40.2% | 74.7% | 65.3%
O=C(/C=C/c1cccc(C(F)(F)F)c1)Nc1cccc(C(F)(F)F)c1 | 51.5% | 97.5% | 81.9% | 26.9% | 18.9% | 89.1% | 84.5% | 28.4% | 65.4%
COc1ccccc1Cn1cc(C#N)c(N)c1C(=O)c1ccc(Br)cc1 | 107% | 81.1% | 84.9% | 102% | 96.8% | 96.7% | 69.7% | 94.6% | 100%
C#CCN(C)CCCOc1ccc(NC(=O)CCCCCCCCC(=O)NO)cc1Cl | 67.8% | 63.4% | 77.3% | 64.3% | 73.9% | 54.9% | 40.6% | 4.6% (active) | 77%
C#CCOc1ccccc1/C=N/Nc1nc(-c2ccc(Cl)cc2)cs1 | 106% |  | 97.9% | 99.2% | 86.5% | 98.3% |  | 95.1% | 98.1%
CCC(=C(c1ccc(OCCN2CCCCCC2)cc1)c1ccc(OCCN2CCCCCC2)cc1)c1ccc(Cl)cc1 | -44.7% (active) | 62% | -21.3% (active) | -69.8% (active) | 27.7% | 21.5% | -35.4% (active) | -89.6% (active) | -82% (active)
CCOc1cccc(/C(N)=N/C(N)=N/c2nc3ccccc3s2)c1 | 106% | 87.9% | 87.8% | 58.3% | 46.4% | 92.2% |  | 13.2% | 
O=C1[C@@H]2Cc3c([nH]c4ccccc34)[C@@H](c3ccc(Cl)cc3)N2C(=O)CN1C1CCN(Cc2c(F)cccc2F)CC1 | -10.2% (active) | 25.9% | 47.8% | 38% | 13.8% | 48.8% | 40.7% | 21.3% | 64.8%
CCCc1cc2cc(-n3nc(CC)c4c3CC(C)(C)CC4=O)cc(NC3CCC(O)CC3)c2c(=O)[nH]1 (stereo not drawn) | 7.9% (active) | -6.85% (active) | 30.6% | 27.8% | 32.8% | 14.1% | 26.6% | 23.7% | 40.8%
Cc1cccc(N2CCN(C3=C(Cl)C(=O)c4ncccc4C3=O)CC2)c1 | 104% | 84.3% | 79.5% | 85.2% |  | 95.2% | 74.3% | 24.2% | 92.1%
O=C(CCCCCCN1CC(=O)N2[C@@H](c3ccccc3Br)c3[nH]c4ccccc4c3C[C@H]2C1=O)NO | 37.2% | 21.8% | 55.4% | 44.7% | 56% | 30% | 21.6% | -60.4% (active) | 31.6%

— PubChem BioAssay (NCI)
